From PMC4336329 (PLoS ONE, 2015)
Out of some 310,000 compounds screened, about 14,000 (4.5%) showed an effect of 50% or more. The effect is printed as a negative number. Shown is part of a subset that was picked to be rich in strong results.

The molecules below were run against human ether-à-go-go-related gene (hERG) potassium channel (human, UniProt Q12809) (assay: primary screen, population patch clamp on CHO cells stably expressing hERG; higher = less effect of the substance).
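Note: peak tail current of the secondary pulse compared with the same well before compound.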

human ether-à-go-go-related gene (hERG) potassium channel, sequence (Q12809 whole entry, looked up): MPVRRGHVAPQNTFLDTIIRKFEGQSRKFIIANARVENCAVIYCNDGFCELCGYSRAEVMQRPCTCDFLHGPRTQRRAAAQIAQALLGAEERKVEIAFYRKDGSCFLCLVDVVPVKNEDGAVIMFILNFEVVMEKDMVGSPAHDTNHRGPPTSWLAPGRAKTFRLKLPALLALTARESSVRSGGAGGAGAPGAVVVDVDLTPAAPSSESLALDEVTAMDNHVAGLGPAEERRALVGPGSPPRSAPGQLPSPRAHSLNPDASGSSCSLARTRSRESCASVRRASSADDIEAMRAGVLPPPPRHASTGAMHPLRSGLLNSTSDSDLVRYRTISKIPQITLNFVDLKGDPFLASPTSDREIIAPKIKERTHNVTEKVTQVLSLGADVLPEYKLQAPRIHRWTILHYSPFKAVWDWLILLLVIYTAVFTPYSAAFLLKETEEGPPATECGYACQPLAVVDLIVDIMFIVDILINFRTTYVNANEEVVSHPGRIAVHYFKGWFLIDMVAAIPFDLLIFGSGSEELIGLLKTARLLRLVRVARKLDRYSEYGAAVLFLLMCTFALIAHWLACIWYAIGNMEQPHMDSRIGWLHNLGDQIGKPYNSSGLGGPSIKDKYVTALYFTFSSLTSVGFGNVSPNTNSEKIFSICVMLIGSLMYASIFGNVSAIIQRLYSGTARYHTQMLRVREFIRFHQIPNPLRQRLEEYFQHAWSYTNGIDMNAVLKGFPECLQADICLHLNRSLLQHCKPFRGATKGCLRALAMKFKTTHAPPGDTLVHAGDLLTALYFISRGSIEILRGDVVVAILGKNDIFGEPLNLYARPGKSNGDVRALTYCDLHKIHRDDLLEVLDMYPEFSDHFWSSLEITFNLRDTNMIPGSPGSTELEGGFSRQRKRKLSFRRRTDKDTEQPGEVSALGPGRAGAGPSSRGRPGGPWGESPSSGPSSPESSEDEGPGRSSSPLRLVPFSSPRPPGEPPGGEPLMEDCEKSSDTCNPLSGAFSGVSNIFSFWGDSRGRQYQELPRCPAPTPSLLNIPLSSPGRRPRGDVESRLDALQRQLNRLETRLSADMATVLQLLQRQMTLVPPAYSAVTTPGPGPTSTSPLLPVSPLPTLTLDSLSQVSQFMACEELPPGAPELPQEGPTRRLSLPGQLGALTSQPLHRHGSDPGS

Row | Structure (SMILES) | hERG current change (%, negative = inhibition) at 10uM
1 | N#C/C(=C/c1ccc(N2CCCCCC2)o1)c1ccc(Cl)cc1 | -3.68%
2 | CCN(C(=O)COc1ccc(C(=O)c2ccccc2)cc1)c1ccccc1 | -18.9%
3 | Nc1nc2n(n1)C(c1c(F)cccc1Cl)CC(c1ccc(F)cc1)N2 (centres unmarked) | -62.4%
4 | CCOC(=O)CSC1=N/C(=C\c2cc(OC)c(OC)c(OC)c2)C(=O)N1C | -7.36%
5 | CC(=O)c1ccc(NC(=O)Nc2ccc(Br)cc2C)cc1 | 22.3%
6 | O=C(NCc1cccnc1)C1c2ccccc2C(=O)N1C1CCCCCC1 (centres unmarked) | 2.21%
7 | COC(=O)c1ccc(C(=O)OC)c(NC(=O)CCS(=O)(=O)Cc2ccccc2)c1 | -2.41%
8 | Cc1ccccc1-c1nn(-c2ccccc2)cc1C(=O)NCC(c1ccco1)N1CCCC1 (centres unmarked) | -14.3%
9 | COc1ccc(Cl)cc1NC(=O)COc1ccc(S(=O)(=O)N2CCOCC2)cc1C | 10.8%
10 | Cc1ccc(N2C(=O)NC(=O)C(CCc3ccncc3)(Cc3cccc(Cl)c3Cl)C2=O)cc1 (centres unmarked) | 6.14%
11 | Cn1c(=O)n(C)c2cc(N3CCOCC3)c(NC(=O)c3ccc(F)cc3)cc21 | -8.15%
12 | O=C(c1ccncc1)N1CCCC(N2CCN(c3ccc(F)cc3)CC2)C1 (centres unmarked) | -44.6%
13 | CCCC12CN3CCN(CC(C3)/C1=N\NC(=O)c1ccccc1N)C2 | -4.19%
14 | CCCN1C2=C(C(=O)CCC2)C(c2ccc(O)c(Br)c2)C2=C1CCCC2=O | -18.1%
15 | Cc1cccc(C(=O)Oc2cc(C)[nH]c(=O)c2[N+](=O)[O-])c1 | 16.7%
16 | CC(Oc1cccc(Cl)c1)C(=O)Nc1cc(S(=O)(=O)N2CCOCC2)ccc1N1CCCCC1 (centres unmarked) | 8.44%
17 | Cc1cc(C)c2c(CN3CCCCC3)cc(=O)oc2c1 | 10.7%
18 | Cc1ncc(CN2CCN(Cc3ccccc3)C(CCO)C2)s1 (centres unmarked) | 1.08%
19 | Cc1nn(C)cc1C(=O)/C=C/c1ccc([N+](=O)[O-])cc1 | -12.4%
20 | N/C(=N\OC(=O)CCC1CCCCC1)c1cccc([N+](=O)[O-])c1 | -15.1%
21 | COc1ccc2[nH]cc(CCCN3C(=O)c4ccccc4C3=O)c2c1 | -4.87%
22 | CC(=O)c1ccc(NC(=O)CSc2nnc(-c3ccco3)o2)cc1 | -73.9%

Row | Structure (SMILES) | hERG current change (%, negative = inhibition) at 10uM
23 | Cc1ccc(C)c(NC(=O)c2sc(Cl)nc2-c2ccccc2)c1 | 13.9%
24 | COc1ccc(CCNC(=O)c2nonc2N)cc1 | -15.8%
25 | Cc1cc(Cl)ccc1OCC(=O)NNC(=O)c1cnccn1 | 11.6%
26 | C/C(=N/Nc1nc(-c2ccccc2)cc(-c2ccc(F)cc2)n1)c1cccc(N)c1 | 3.2%
27 | CCN1CCN(C(=O)c2ccc3c(c2)N(Cc2ccc(F)cc2)C(=O)c2ccccc2S3=O)CC1 (centres unmarked) | -9.09%
28 | O=[N+]([O-])c1ccc(N2CCN(CCOc3nonc3-c3ccccc3)CC2)c(Cl)c1 | -4.17%
29 | Cc1ccc2[nH]c(=O)c(CN(CCCN(C)C)C(=O)Nc3cccc(Cl)c3)cc2c1 | -53.6%
30 | O=C(CSc1nc2cc(Cl)ccc2s1)NCc1ccc2c(c1)OCO2 | 0.137%
31 | Cc1cc(C)c[n+](CC(=O)c2ccc(-c3ccccc3)cc2)c1.[Br-] | -45.3%
32 | CN1CCN(c2ccccc2NC(=O)c2cccc([N+](=O)[O-])c2)CC1 | -80.1%
33 | CSc1ccc(NC(=O)NCCCN2CCC(Cc3ccccc3)CC2)cc1 | -75.9%
34 | CCn1c(SCC(=O)Nc2nc(-c3ccccc3)cs2)nnc1-c1ccccc1 | -66.6%
35 | CCN(CC)CCn1c2c(c(SCC(=O)Nc3ccc(C(C)C)cc3)nc1=O)CCCC2 | -68.3%
36 | Cc1ncc(C[n+]2csc(CCOC(=O)CC34CC5CC(CC(C5)C3)C4)c2C)c(N)n1.Cl.[Cl-] | -4.79%
37 | Cc1ccc(S(=O)(=O)N/N=c2\oc3ccccc3cc2C(=O)Nc2cccc(C)c2)cc1 | -68.1%
38 | Cn1c(=O)[nH]c2nncnc2c1=O | -13%
39 | Cc1c(Br)c(C(F)(F)F)nn1CC(=O)NCc1ccccc1 | 31.8%
40 | O=C(CN1CCN(CC(=O)Nc2ccccc2F)CC1)Nc1ccc2c(c1)OCCO2 | -71.2%
41 | CNC(=S)N1CCN(c2nc(-c3ccc(Cl)cc3)cs2)CC1 | 14.7%
42 | N#Cc1nc(-c2ccccc2)oc1NCCCn1ccnc1 | -27.5%
43 | Cc1ccc(C)c(N(C(=O)CCC(=O)Nc2cc(C)on2)C(C(=O)NC2CCCC2)c2ccco2)c1 (centres unmarked) | 10.2%
44 | COc1ccc(S(=O)(=O)NC(C)(C)C)cc1-c1nnc2c3ccccc3c(C)nn12 | -5.05%
